According to PubChem BioAssay AID1159580 (chemical genetic matrix, 2015):
The whole screen tested about 5,500 compounds, of which about 2,000 (36%) were called active. Not shown: some 18% with an inconclusive outcome. No stated cut-off is given here; in the data, active means normalized growth mostly below about 0.91 (no sharp cut-off); inconclusive means no clear call, values can overlap the other calls; inactive means mostly above about 0.92. The list shows a part of the results.

Assay: chemical genetic growth profiling, strain panel (AID 1159580);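 further: tested at 20 µM; growth read once vehicle control cultures reached saturation at 30 °C; 1 = growth at the plate median or of vehicle wells; lower values mean less growth of the strain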
Conditions: S. cerevisiae deletion strains, growth OD

Measured: normalized growth

S=C(S)OC1CC2CC1C1CCCC21 (stereo not given)
inactive: locus YAL040C, strain CLN3, hits give low values 1 | locus YCL061C, strain MRC1 (second series), hits give low values 1.01 | locus YDR363W, strain ESC2, hits give low values 1.02 | locus YER002W, strain NOP16, hits give low values 1.01 | locus YGR078C, strain PAC10, hits give low values 1 | locus YJR075W, strain HOC1, hits give low values 1 | locus YMR307W, strain GAS1, hits give low values 1.01 | locus YNL128W, strain TEP1, hits give low values 1.01 | locus YNL175C, strain NOP13, hits give low values 1.02 | locus YNL197C, strain WHI3, hits give low values 1.03 | locus YNL224C, strain SQS1, hits give low values 1.06 | locus YNL322C, strain KRE1, hits give low values 1.01 | locus YOR083W, strain WHI5 (second series), hits give low values 1 | locus YPL055C, strain LGE1, hits give low values 0.943 | locus YPL241C, strain CIN2, hits give low values 1.01
